The source of these data is ChEMBL document CHEMBL3988442, “University of Dundee, Small-Polar-MMV Screening Library” (2021).

Structures are written as SMILES. Out of some 48,000 compounds screened, about 13,000 (27%) showed an effect of 50% or more. The list shows a part of the results.

For this test, the system named is Wolbachia pipientis. Kind of test: Anti-Wolbachia Cell-Based Screen. It is filed as functional. The arrangement: scale not given: in the data most compounds retested in dose-response had high values. The settings on record: 5 µM.
Regarding `NC(=O)Cc1ccc(NC(=O)C2CCOCC2)cc1`, the “Percent Effect” value is given as -3.616%.

With `CCCNC(=O)c1ccc(S(=O)(=O)NCC2(COC)CCCC2)cc1`, the “Percent Effect” value is 10.08%.

With `COc1c(CNCc2cccc(Cn3ccnc3C)c2)c(C)nn1C.Cl`, the “Percent Effect” value was 162.7%.

For `CN(C(=O)c1cccc(C(=O)NCC(F)(F)F)c1)c1ccccc1`, the “Percent Effect” value is -5.375%.

Regarding `COc1ccc(-c2nc(CSC3CCCCNC3=O)co2)cc1` (configuration not stated), the “Percent Effect” value is on record as -25.49%.

In the case of `O=C(NCCn1cccc1)C1CCN(C2CCCCC2)CC1`, the “Percent Effect” value is on record as 3.682%.

Take `O=C(CCc1cc2n(n1)CCCN(Cc1ccccc1F)C2)NC1CC1`: the “Percent Effect” value is 0.7471%.

With `Cc1nc(CCCNC(=O)Nc2cc(F)cc(F)c2)n[nH]1`, the “Percent Effect” value is reported as 105.8%.

Consider `CCc1ocnc1C(=O)N1CCC(n2cc(-c3ccsc3)nn2)CC1`, for which the “Percent Effect” value is given as -3.384%.

Regarding `Cn1ccc(C(=O)N2CCCC(c3cc4cccnc4c(O)n3)C2)n1` (configuration not stated), the “Percent Effect” value is 126.9%.

For the molecule `CCn1cnnc1C1CCN(C(=O)c2cccc(OC)c2OC)CC1`, the “Percent Effect” value was 96.27%.

With `O=C(c1cccn1-c1ccc2c(c1)OCCO2)N1CCCC1`, the “Percent Effect” value was found to be 97.35%.

On to `COC(=O)[C@H](C)NC(=O)Cc1c(C)nc2cc(=O)[nH]n2c1C`, for which the “Percent Effect” value came to -6.844%.

Consider `CC(Oc1cc(Cl)cc(Cl)c1)C(=O)NCCS(N)(=O)=O` (configuration not stated), for which the “Percent Effect” value was 112.6%.

Regarding `CCNC(=O)N1C[C@@H](NC(C)=O)[C@H](c2ccc(C)o2)C1`, the “Percent Effect” value is -5.007%.

For the molecule `Cn1cc(CN2CCc3c(COCC4CC4)cncc3C2)cn1.O=C(O)C(F)(F)F.O=C(O)C(F)(F)F`, the “Percent Effect” value was 4.622%.

As to `CC(=O)N1CCN([C@@H]2CC[C@@H](NC(=O)c3cncc(C)c3)[C@H]2O)CC1`, the “Percent Effect” value is -9.247%.

For `CN1CCN(C(=O)CCCc2ccccn2)c2ccc(F)cc21`, the “Percent Effect” value is on record as -53.44%.

For `COc1cccc(NC(=O)NC(C)c2ccc3c(c2)CC(=O)N3)c1` (configuration not stated), the “Percent Effect” value is on record as -1.814%.

Consider `O=C1COC2(CCN(C(=O)c3ccoc3)CC2)CN1Cc1cccnc1`, for which the “Percent Effect” value came out at 89.17%.

With `CC(C)[C@H]1COC(=O)N1CC(=O)N1CCN(C(=O)c2ccco2)CC1`, the “Percent Effect” value is 1.132%.

As for `COc1cccc(OCCCc2cncc(C(N)=O)c2)c1`, the “Percent Effect” value is -6.464%.

On to `CCN1CCN(Cc2nc(CCc3ccccc3)n[nH]2)CC1`, for which the “Percent Effect” value is 14.2%.

`CCOCC1CN(C(=O)c2cccn2C)Cc2cnn(CC3CC3)c21.O=C(O)C(F)(F)F` (configuration not stated): the “Percent Effect” value is reported as -14.68%.

For the molecule `COCc1cccc(C(=O)N2CCCCC2c2nccs2)c1` (configuration not stated), the “Percent Effect” value is 13.03%.

In the case of `COCCN1CCCC(O)(CN2CCN(c3ncccc3C)CC2)C1=O` (configuration not stated), the “Percent Effect” value is recorded as -16.41%.

Turning to `CC(=O)N(C)Cc1ccccc1NCc1c(C)cccc1C`, the “Percent Effect” value is reported as -18.14%.
